Most compounds without a hit are left out; they make up all but 3.5% or so of the library.
FBW7 activator – activators of human E3 ligase FBW7; Q969H0; AlphaScreen FBW7–phospho-cyclin E peptide binding, activator screen; normalized activity (activation), % at 26.1 µM; hit rate 0.13% among 650,000; in the data active = normalized activity above about 1.9%;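 note: purified mutant Fbw7 with reduced substrate affinity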
Target sequence (Q969H0 whole entry, looked up): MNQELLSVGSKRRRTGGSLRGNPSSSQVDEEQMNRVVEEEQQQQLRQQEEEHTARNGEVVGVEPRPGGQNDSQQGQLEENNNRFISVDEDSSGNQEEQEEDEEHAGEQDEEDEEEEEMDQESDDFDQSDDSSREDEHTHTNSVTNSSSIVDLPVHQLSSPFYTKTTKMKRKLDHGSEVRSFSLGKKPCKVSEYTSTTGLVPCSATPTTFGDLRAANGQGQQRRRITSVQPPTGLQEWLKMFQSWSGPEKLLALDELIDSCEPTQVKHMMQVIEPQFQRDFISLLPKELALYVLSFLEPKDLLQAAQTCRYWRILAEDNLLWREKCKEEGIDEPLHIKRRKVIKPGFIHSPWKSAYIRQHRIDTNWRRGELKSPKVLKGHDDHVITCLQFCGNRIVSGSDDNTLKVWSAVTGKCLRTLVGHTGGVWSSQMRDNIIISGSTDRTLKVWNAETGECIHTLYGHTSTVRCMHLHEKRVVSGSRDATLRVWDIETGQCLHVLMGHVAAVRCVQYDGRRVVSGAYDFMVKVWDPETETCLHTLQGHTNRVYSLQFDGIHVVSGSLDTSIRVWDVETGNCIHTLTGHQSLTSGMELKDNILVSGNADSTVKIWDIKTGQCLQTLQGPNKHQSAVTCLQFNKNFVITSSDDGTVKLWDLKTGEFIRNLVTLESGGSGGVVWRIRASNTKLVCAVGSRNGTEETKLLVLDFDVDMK
TEAD-YAP block – TEAD-YAP interaction inhibition; hit rate 1.4% among 640,000; inhibition, % at 9.12 µM; HEK-TIYL cells, TEAD-Gal4/YAP UAS-luciferase luminescence; in the data active = inhibition above about 32%;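 note: 0% = median of test compound wells and 100% = reference inhibitor wells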
MITF inh – blocks human microphthalmia-associated transcription factor | hit rate 0.91% among 650,000 | AlphaScreen MITF homodimerization, bead proximity signal | inhibition, % at 2.6 µM | O75030; in the data active = inhibition above about 50%;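 note: 0% = vehicle wells with protein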
GPR151 activ – human GPR151 activation. Q8TDV0. PathHunter beta-arrestin GPR151 cells, luminescence. activation, % at 11.2 µM. hit rate 1% among 650,000; in the data active = activation above about 4.9%;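 note: 0% = median of compound wells and 100% = cells with positive control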
GPR151 confirm – confirmation of human GPR151 activators. shares compounds with GPR151 activ. GPR151 PathHunter beta-arrestin cells, luminescence, 90 min; % of EA-reagent control over plate median. activation, % at 11.2 µM. 6,700 tested, under 10 active. AID 1508609;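 active = mean percent activation across replicates above the confirmation screen cutoff of 4.91%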
GPR119 counter – counter-screen for GPR151 activators: effect on human GPR119; GPR119 PathHunter beta-arrestin cells, luminescence, 90 min; 0 = compound-well median, 100 = enzyme-acceptor control; activation, % at 11.2 µM; shares compounds with GPR151 activ; AID 1508611; hit rate 0.3% among 6,700;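 active = mean percent activation in the counterscreen above 29.09%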;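 note: counterscreen on off-target GPR119 to flag nonselective hits from the GPR151 activator screen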
* marks the source's active call; other numbers are inactive results; x = not tested or not shown; ! = not confirmed by another sample.

SMILES	FBW7 activator	TEAD-YAP block	MITF inh	GPR151 activ	GPR151 confirm	GPR119 counter
O=C(COc1ccc(Cl)cc1)Nc1ccc(Cc2ccncc2)cc1	0	-1	-5	5.4*	-1	-13
Cc1cc(C(=O)COC(=O)c2ccc(CO)cc2)c(C)n1-c1ccc(F)cc1	0	9	-1	5.0*	0	0
CC(CC(=O)N1CCN(c2ccc(F)cc2)CC1)c1ccccc1 (stereo not drawn)	0	3	0	11*	0	3
COc1cc(NC(=O)Cn2ccn(-c3cccc(Cl)c3)c(=O)c2=O)cc(OC)c1	1	-6	8	0	x	x
COc1ccccc1-n1c(SCC(=O)Nc2ccc(F)cc2)nnc1-c1ccncc1	0	5	-9	1	x	x
C#CCNc1cc(-c2ccccc2)nc2ncnn12	0	0	-1	7.1*	0	-3
COc1ccc(S(=O)(=O)Oc2ccc(C=C3C(=O)NC(=O)NC3=O)cc2)cc1	-1	2	9	5.3*	1	10
FC(F)(F)c1ccc(Cn2cnc3c(NC4CCN(Cc5ccccc5)CC4)nc(Nc4ccc(N5CCOCC5)cc4)nc32)cc1	0	-9	6	3	x	x
CCOC(=O)c1c(C)[nH]c(C(=O)CSC2CCCC2)c1C	0	-37	-8	0	x	x
O=C(Nc1ccc2[nH]ncc2c1)c1cccnc1OC1CCN(Cc2ccccc2)CC1	0	-1	-2	0	x	x
O=C1[C@H]2[C@H]3[C@H](O)[C@H](O)C/C(=N\OCc4ccccc4)[C@H]3CC[C@H]2C(=O)N1C1CCCCC1	1	x	2	5.8*	2	21
COc1cccc(Nc2nnc(-c3cc4ccc(O)cc4oc3=O)s2)c1	0	-3	3	5.8*	-1	-15
O=C(Nc1ccc(O)cc1)c1cccc(N2C(=O)c3cccc([N+](=O)[O-])c3C2=O)c1	0	15	-8	-1	x	x
O=C(N/N=C/c1c[nH]c2ccccc12)c1cc(-c2ccccc2)n[nH]1	0	0	-10	1	x	x
COc1ccc(C(=O)Oc2c(Cl)cc(/C=C3\SC(N)=NC3=O)cc2OC)cc1	0	-2	-13	8.2*	1	16
CC1(C)C(=O)NC2CCCCC2N1C(=O)Cn1nc2c3ccccc3nc(C3CC3)n2c1=O (stereo not drawn)	0	-4	-15	0	x	x
c1ccc(CNc2ncnc3nc(Nc4ccc(-n5ccnc5)cc4)[nH]c23)cc1	0	-46	19	0	x	x
O=C(CSc1n[nH]c(-c2ccco2)n1)Nc1ccc(I)cc1	0	3	20	0	x	x
COc1ccc(CCN2CCC(Nc3nc4ccccc4n3Cc3ccc(F)cc3)CC2)cc1	0	5	-3	9.2*!	2	-1
CCOc1cc(C2C(C(=O)N3CCCCC3)=C(C)NC3=C2C(=O)CCC3)cc(Br)c1OC (stereo not drawn)	0	12	5	4.9*	0	6
Cc1ccnc(NC(=O)C2CCCC2)c1	0	-11	16	0	x	x
COc1ccc(Cl)cc1NC(=O)Nc1cccc([N+](=O)[O-])c1C	0	8	18	8.3*	2	-1
FC(F)(F)c1ccc(-c2cnnc(N3CCN(Cc4cccnc4)CC3)n2)cc1	0	6	-2	6.0*	0	-2
Cc1cccc(C)c1-n1c(=S)sc2c(=O)n(-c3ccccc3)c(SCC(=O)c3ccccc3)nc21	0	-3	-10	6.1*	0	-2
CN(C)c1nc2cc(F)ccc2cc1CN(Cc1ccco1)C(=O)c1cn2ccccc2n1	0	2	0	15*	0	7
SMILES	FBW7 activator	TEAD-YAP block	MITF inh	GPR151 activ	GPR151 confirm	GPR119 counter
O=C(c1cccnc1)N(CC1CC1)C1CCN(Cc2ccccc2OC(F)F)CC1	0	10	19	-1	x	x
Cc1[nH]c2ccc(CNC(=O)Nc3ccc(F)cc3F)cc2c1C	0	6	6	5.9*	-1	-6
O=C(NN1C(=O)/C(=C/c2ccc(O)cc2)SC1=S)c1cccc(O)c1	0	-3	0	-1	x	x
O=C(Nc1ccc(Nc2cc(-n3ccnc3)ncn2)cc1)c1ccc(F)cc1F	0	21	-13	0	x	x
Cc1cc(C)c(C#N)c(SCc2nc3ccccc3[nH]2)n1	0	-54	-2	0	x	x
CNC(=S)N/N=C(\C)Cc1ccc(OC)cc1	0	-16	3	0	x	x
Cc1ccccc1N(C)S(=O)(=O)c1ccc2[nH]cc(C(=O)N3CCC(C)CC3)c(=O)c2c1	0	17	10	5.1*	0	2
O=c1[nH]c(=O)c2sc3nc(-c4ccncc4)cc(C(F)(F)F)c3c2[nH]1	0	2	2	6.3*	1	2
COc1ccccc1NC(=O)c1ccc(SCC(=O)NC2CCCCCC2)c([N+](=O)[O-])c1	0	13	15	8.3*	0	6
COc1nc(NCCCN2CCCC2=O)nc(-c2ccc(C(N)=O)cc2)n1	1	-7	25	8.5*	0	-3
CC(CCc1ccccc1)NC(=O)Cn1nc(Cc2ccncc2)c2ccccc2c1=O (stereo not drawn)	0	-3	20	5.8*	2	4
Cc1nnc(SCC(=O)Nc2nc(-c3ccccc3)cs2)s1	0	-21	1	1	x	x
Cn1nnc2c(N3CCN(C(=O)COc4ccc5ccccc5c4)CC3)ncnc21	0	3	8	5.1*	-1	-4
CCCOc1ccc(/C=N/O)cc1OCC	0	-3	15	0	x	x
CNC(=O)C(=O)NCCN1CCN(Cc2ccc(Br)cc2)CC1	0	8	-6	7.8*	-1	-5
COCCNC(=O)/C(C#N)=C/C=C/c1ccccc1	0	-14	6	6.0*	3	0
Cc1ccc(-c2nc(NC3CCCCC3)c3ccccc3n2)cc1	0	-9	0	-1	x	x
O=C(c1ccc(Cl)c(Cl)c1)N1CCN(c2ccc([N+](=O)[O-])cc2F)CC1	0	-11	6	1	x	x
Cc1ccc(C(=O)C2C(c3ccccc3F)NC(=O)NC2(O)C(F)(F)F)cc1 (stereo not drawn)	0	-2	-6	6.9*	1	6
CCOC(=O)CNC(=O)N(Cc1ccccc1)Cc1ccccc1	0	-7	-8	5.3*	0	-7
CCN1CCN(C(=S)Nc2cccc(Cl)c2)CC1	0	6	23	5.8*	0	-4
O=C(COc1ccc(Cl)cc1)Nc1ccc(NC(=O)c2ccco2)cc1	0	-4	2	1	x	x
O=C(NC1CCCCCCCCCCC1)c1ccc([N+](=O)[O-])cc1Cl	0	-13	-13	1	x	x
COCCCNS(=O)(=O)c1ccc2[nH]c(=O)[nH]c2c1	0	-6	-3	6.0*	1	16

Compound activity deposited in PubChem by The Scripps Research Institute Molecular Screening Center.
